Consider seven sequences from paper PMC7862700, “An all-to-all approach to the identification of sequence-specific readers for epigenetic DNA modifications on cytosine”.

Test in all cases: DAPPL (digital affinity profiling via proximity ligation, sequencing); 10 mM Tris-HCl pH 7.5, 50 mM NaCl, 1 mM DTT, 4% glycerol, room temperature, 30 min; GST-TFs on glutathione beads, 16-mer random dsDNA library, 0.1% formaldehyde crosslink after washing; high values mean tight binding
What all share (conditions): protein: recombinant; tags: N-terminal GST; dsDNA, one strand shown

Assay [1] concerns the target T1, ERF (Homo sapiens, UniProt P50548 1-548).
T1 sequence: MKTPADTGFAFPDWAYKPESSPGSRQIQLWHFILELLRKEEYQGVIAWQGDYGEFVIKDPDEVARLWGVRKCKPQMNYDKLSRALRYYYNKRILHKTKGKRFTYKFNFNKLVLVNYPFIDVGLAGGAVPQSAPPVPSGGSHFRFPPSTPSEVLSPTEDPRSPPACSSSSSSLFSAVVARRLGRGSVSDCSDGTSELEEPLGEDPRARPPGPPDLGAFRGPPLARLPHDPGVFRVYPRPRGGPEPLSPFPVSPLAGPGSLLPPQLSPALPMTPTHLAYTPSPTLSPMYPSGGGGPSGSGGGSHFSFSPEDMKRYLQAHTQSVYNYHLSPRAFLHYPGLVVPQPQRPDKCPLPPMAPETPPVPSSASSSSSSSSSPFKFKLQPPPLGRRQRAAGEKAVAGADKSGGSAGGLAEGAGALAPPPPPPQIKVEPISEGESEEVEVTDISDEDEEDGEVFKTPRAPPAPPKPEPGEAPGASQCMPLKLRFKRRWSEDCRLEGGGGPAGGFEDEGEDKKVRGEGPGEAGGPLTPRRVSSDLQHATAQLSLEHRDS
The essentials: (§1)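 In yeast, human transcription factors were expressed with a GST fusion, then pulled down on glutathione beads and given DNA barcodes. Pooled with a tag-only sample, they were exposed to 200 nmole of a 16-mer random double-stranded DNA library (Tris/NaCl/DTT/glycerol buffer, room temperature, 30 min), washed, crosslinked with 0.1% formaldehyde, proximity-ligated using BsaI/T4 ligase for 1 h at 37 °C, PCR-amplified and read on an Illumina NextSeq500. Each hexamer's frequency of reads for a factor, divided by the matching frequency for the tag-only sample, gives the binding signal.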

For assay [2], the target named is T2, ETV3L (Homo sapiens, UniProt Q6ZN32 1-361).
T2 sequence: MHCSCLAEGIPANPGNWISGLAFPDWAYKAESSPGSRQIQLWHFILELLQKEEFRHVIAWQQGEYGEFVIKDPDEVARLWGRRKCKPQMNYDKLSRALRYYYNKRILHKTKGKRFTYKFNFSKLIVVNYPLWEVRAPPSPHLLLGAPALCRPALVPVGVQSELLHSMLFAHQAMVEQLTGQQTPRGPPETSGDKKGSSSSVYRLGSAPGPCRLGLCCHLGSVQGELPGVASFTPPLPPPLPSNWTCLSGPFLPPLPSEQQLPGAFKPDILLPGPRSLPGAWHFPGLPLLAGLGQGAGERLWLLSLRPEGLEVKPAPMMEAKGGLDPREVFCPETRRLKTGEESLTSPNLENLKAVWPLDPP
In a few lines: as §1

For assay [3], the target named is T3, ETS2 (Homo sapiens, UniProt P15036 1-469).
T3 sequence: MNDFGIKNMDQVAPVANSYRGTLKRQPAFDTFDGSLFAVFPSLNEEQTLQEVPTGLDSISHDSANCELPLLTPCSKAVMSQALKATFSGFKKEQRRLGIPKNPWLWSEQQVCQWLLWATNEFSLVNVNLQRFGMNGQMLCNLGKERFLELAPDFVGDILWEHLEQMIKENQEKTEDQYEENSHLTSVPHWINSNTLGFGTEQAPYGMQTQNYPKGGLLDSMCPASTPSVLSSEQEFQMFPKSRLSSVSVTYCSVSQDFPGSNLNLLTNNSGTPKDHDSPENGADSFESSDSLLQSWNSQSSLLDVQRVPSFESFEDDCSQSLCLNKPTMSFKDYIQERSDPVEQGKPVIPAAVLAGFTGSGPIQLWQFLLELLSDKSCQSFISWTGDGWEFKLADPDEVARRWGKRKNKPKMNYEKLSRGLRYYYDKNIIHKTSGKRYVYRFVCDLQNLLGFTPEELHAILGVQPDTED
The essentials: as §1

The target in assay [4] is T4, SPDEF (Homo sapiens, UniProt O95238 1-335).
T4 sequence: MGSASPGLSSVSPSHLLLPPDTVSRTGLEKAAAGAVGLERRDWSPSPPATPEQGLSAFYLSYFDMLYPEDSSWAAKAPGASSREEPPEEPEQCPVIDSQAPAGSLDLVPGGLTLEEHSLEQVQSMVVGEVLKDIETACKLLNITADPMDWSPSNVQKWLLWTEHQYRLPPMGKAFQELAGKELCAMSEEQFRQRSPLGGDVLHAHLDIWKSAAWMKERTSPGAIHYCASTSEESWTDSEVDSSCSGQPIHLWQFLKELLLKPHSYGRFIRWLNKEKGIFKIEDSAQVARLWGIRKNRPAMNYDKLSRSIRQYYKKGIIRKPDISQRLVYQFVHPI
In a few lines:
as §1

Assay [5] has as its target T5, ETV7 (Homo sapiens, UniProt Q9Y603 1-341).
T5 sequence: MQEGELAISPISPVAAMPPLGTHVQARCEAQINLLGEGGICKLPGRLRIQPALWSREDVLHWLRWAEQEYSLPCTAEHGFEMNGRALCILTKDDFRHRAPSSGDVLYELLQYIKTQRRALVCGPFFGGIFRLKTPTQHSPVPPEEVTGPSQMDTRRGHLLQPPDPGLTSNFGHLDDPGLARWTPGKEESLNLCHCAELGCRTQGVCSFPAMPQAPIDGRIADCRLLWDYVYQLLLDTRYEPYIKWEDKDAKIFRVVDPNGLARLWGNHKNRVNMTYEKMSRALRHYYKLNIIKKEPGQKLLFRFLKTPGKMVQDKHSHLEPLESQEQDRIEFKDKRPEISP
In a few lines: as §1

Assay [6] deals with T6, ELF5 (Homo sapiens, UniProt Q9UKW6-2 1-255).
T6 sequence: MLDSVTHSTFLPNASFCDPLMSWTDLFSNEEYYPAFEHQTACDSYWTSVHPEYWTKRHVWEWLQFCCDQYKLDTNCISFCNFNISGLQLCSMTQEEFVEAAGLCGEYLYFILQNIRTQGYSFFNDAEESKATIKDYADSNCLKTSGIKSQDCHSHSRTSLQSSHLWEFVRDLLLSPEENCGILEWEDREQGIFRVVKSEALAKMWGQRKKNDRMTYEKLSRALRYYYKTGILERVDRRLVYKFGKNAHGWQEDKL
In a few lines:
as §1

The target in assay [7] is T7, ETV3 (Homo sapiens, UniProt P41162-2 1-143).
T7 sequence: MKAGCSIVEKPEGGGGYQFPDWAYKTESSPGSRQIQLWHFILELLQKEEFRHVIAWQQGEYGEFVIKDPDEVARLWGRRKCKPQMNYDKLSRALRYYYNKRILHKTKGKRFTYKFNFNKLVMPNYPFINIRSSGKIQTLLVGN
In a few lines: as §1

The target in assay [8] is ETV6 (Homo sapiens, UniProt P41212 1-452). In a few lines:
as §1

ETV6, sequence (P41212 whole entry): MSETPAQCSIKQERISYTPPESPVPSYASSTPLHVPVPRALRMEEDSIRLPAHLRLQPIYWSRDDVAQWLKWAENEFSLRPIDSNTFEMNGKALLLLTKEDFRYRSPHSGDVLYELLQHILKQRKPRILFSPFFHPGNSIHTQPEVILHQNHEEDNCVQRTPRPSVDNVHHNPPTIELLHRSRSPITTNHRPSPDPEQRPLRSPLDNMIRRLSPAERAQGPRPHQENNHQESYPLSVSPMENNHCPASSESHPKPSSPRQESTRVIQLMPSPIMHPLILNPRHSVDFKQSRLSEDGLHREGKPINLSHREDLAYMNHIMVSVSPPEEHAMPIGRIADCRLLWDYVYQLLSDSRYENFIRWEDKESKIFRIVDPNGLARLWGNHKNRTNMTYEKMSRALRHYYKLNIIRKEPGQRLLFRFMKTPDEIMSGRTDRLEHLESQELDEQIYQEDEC

For AACTTG, the binding signal in assay [1] is 1.18 fold enrichment (6-mer frequency, TF over GST control); in assay [2], 1.17 fold enrichment (6-mer frequency, TF over GST control); in assay [3], 1.18 fold enrichment (6-mer frequency, TF over GST control); in assay [4], 1.14 fold enrichment (6-mer frequency, TF over GST control); in assay [5] it was 1.08 fold enrichment (6-mer frequency, TF over GST control); in assay [6], 1.06 fold enrichment (6-mer frequency, TF over GST control). Moreover, the binding signal is 1.28 fold enrichment (6-mer frequency, TF over GST control) in assay [7] and 1.09 fold enrichment (6-mer frequency, TF over GST control) in assay [8].
With ACGTTA, the binding signal in assay [1] is 1.17 fold enrichment (6-mer frequency, TF over GST control); in assay [2], 1.12 fold enrichment (6-mer frequency, TF over GST control); in assay [3] it was 1.15 fold enrichment (6-mer frequency, TF over GST control); in assay [4], 1.06 fold enrichment (6-mer frequency, TF over GST control); in assay [5] it was 1.09 fold enrichment (6-mer frequency, TF over GST control); in assay [6], 1.06 fold enrichment (6-mer frequency, TF over GST control). Besides, the binding signal was 1.16 fold enrichment (6-mer frequency, TF over GST control) in assay [7] and 1.12 fold enrichment (6-mer frequency, TF over GST control) in assay [8].
As for CTGGTC, the binding signal is 1.19 fold enrichment (6-mer frequency, TF over GST control) in assay [1]; 1.27 fold enrichment (6-mer frequency, TF over GST control) in assay [2]; 1.21 fold enrichment (6-mer frequency, TF over GST control) in assay [3]; 1.24 fold enrichment (6-mer frequency, TF over GST control) in assay [4]; 1.15 fold enrichment (6-mer frequency, TF over GST control) in assay [5]; 1.17 fold enrichment (6-mer frequency, TF over GST control) in assay [6]. Moreover, the binding signal in assay [7] was 1.24 fold enrichment (6-mer frequency, TF over GST control); in assay [8], 1.08 fold enrichment (6-mer frequency, TF over GST control).
TCGCAA: the binding signal in assay [1] is 1.27 fold enrichment (6-mer frequency, TF over GST control); in assay [2] it was 1.1 fold enrichment (6-mer frequency, TF over GST control); in assay [3], 1.05 fold enrichment (6-mer frequency, TF over GST control); in assay [4] it was 1.09 fold enrichment (6-mer frequency, TF over GST control); in assay [5] it was 1.01 fold enrichment (6-mer frequency, TF over GST control); in assay [6], 1.06 fold enrichment (6-mer frequency, TF over GST control). Further, the binding signal in assay [7] was 1.13 fold enrichment (6-mer frequency, TF over GST control); in assay [8] it was 1.09 fold enrichment (6-mer frequency, TF over GST control).
Turning to TGTCTC, the binding signal in assay [1] was 1.2 fold enrichment (6-mer frequency, TF over GST control); in assay [2] it was 1.3 fold enrichment (6-mer frequency, TF over GST control); in assay [3], 1.26 fold enrichment (6-mer frequency, TF over GST control); in assay [4] it was 1.33 fold enrichment (6-mer frequency, TF over GST control); in assay [5] it was 1.16 fold enrichment (6-mer frequency, TF over GST control); in assay [6], 1.26 fold enrichment (6-mer frequency, TF over GST control). Besides, the binding signal is 1.21 fold enrichment (6-mer frequency, TF over GST control) in assay [7] and 1.22 fold enrichment (6-mer frequency, TF over GST control) in assay [8].
Regarding CCCACC, the binding signal in assay [1] is 1.16 fold enrichment (6-mer frequency, TF over GST control); in assay [2] it was 1.05 fold enrichment (6-mer frequency, TF over GST control); in assay [3] it was 1.02 fold enrichment (6-mer frequency, TF over GST control); in assay [4], 1.12 fold enrichment (6-mer frequency, TF over GST control); in assay [5] it was 1.08 fold enrichment (6-mer frequency, TF over GST control); in assay [6], 1.15 fold enrichment (6-mer frequency, TF over GST control). In addition, the binding signal in assay [7] was 1.06 fold enrichment (6-mer frequency, TF over GST control); in assay [8], 1.12 fold enrichment (6-mer frequency, TF over GST control).
For TGCATA, the binding signal in assay [1] is 1.09 fold enrichment (6-mer frequency, TF over GST control); in assay [2], 1.23 fold enrichment (6-mer frequency, TF over GST control); in assay [3], 1.17 fold enrichment (6-mer frequency, TF over GST control); in assay [4], 1.18 fold enrichment (6-mer frequency, TF over GST control); in assay [5], 1.23 fold enrichment (6-mer frequency, TF over GST control); in assay [6], 1.06 fold enrichment (6-mer frequency, TF over GST control). In addition, the binding signal in assay [7] was 1.11 fold enrichment (6-mer frequency, TF over GST control); in assay [8] it was 1.05 fold enrichment (6-mer frequency, TF over GST control).
